Unmarked numbers belong to inactive results. Records with an inconclusive call do not appear. Active and inactive are the calls of the source. Calls come from the whole dose curve; as a rule, active = well fitted curve in the direction sought with a large enough effect in the repeat runs; inconclusive = weak or mixed curves; inactive = no such curve, though single readings can be large; an effect the other way counts as inactive or inconclusive.

The record followed here is PubChem BioAssay (Tox21).

A short description of experiment [1]: A CellTox Green Cytotoxicity Assay to monitor cytotoxicity in HEK293 cells - 40 hour (AID 1224871). Note: nearly all actives have a fitted effect of over 45% in size. The method in brief:
(§1)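 Real-time, in one plate: 600 HEK293 cells/well with dead-cell DNA dye, pinned compound after 5 h, 37 C incubation over 40 h; viable cells give no appreciable fluorescence.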

The nature of experiment [2]: qHTS RealTime-Glo MT Cell Viability Assay in HEK293 cells - 16 hour (AID 1224872). Note: nearly all actives have a fitted effect of over 50% in size. Note: potency is the fitted concentration of half-maximal effect. In outline:
(§2)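 Cells + reagent dispensed (600 cells/well, HEK293) → 5 h at 37 C/5% CO2 → 23 nL compound in DMSO pinned → 40 h at 37 C → luminescence read at 0, 8, 16, 24, 32, 40 h.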
In general terms: Quantitative high-throughput screening tests each substance at several concentrations.

Experiment [3] in a line: qHTS RealTime-Glo MT Cell Viability Assay in HepG2 cells - 8 hour (AID 1224873). Note: nearly all actives have a fitted effect of over 55% in size. In outline:
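HepG2 cells (600/well) mixed with RealTime-Glo MT reagent, settled 5 h at 37 C/5% CO2 before compound addition. Nonlytic NanoLuc luminescence from viable-cell prosubstrate reduction read repeatedly during 40 h treatment at 37 C.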

Experiment [4] can be described thus: qHTS RealTime-Glo MT Cell Viability Assay in HEK293 cells - 40 hour (AID 1224874). Note: nearly all actives have a fitted effect of over 50% in size. Note: potency is the fitted concentration of half-maximal effect. The conditions noted are these: RealTime-Glo luminescence; max response: stronger effect = lower value. In outline: (§3)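 Kinetic, non-lysing viability readout. Seed HEK293 (600/well) with reagent, incubate 5 h at 37 C/5% CO2, pin 23 nL compound in DMSO, incubate at 37 C, read luminescence at 0, 8, 16, 24, 32, 40 h.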

The nature of experiment [5]: A CellTox Green Cytotoxicity Assay to monitor cytotoxicity in HEK293 cells - 24 hour (AID 1224875). Note: series mostly up to about 77 µM; nearly all actives have a fitted effect of over 45% in size. In outline:
as §1

Experiment [6] in a line: A CellTox Green Cytotoxicity Assay to monitor cytotoxicity in HepG2 cells - 16 hour (AID 1224876). Note: nearly all actives have a fitted effect of over 45% in size. In outline:
(§4)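 Cytotoxicity was tracked as dead-cell DNA fluorescence in HepG2 cells treated with test compounds at 37 C; each time-point value comes from one kinetic series spanning 0, 8, 16, 24, 32 and 40 h.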

Experiment [7] can be described thus: qHTS RealTime-Glo MT Cell Viability Assay in HepG2 cells - 32 hour (AID 1224877). Note: nearly all actives have a fitted effect of over 55% in size. The method in brief:
(§5)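 Real-time, nonlytic viability: 600 HepG2 cells/well mixed with NanoLuc enzyme plus prosubstrate; 5 h settle, compound (DMSO) added by pintool; luminescence monitored over 40 h at 37 C.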

Experiment [8] in a line: A CellTox Green Cytotoxicity Assay to monitor cytotoxicity in HepG2 cells - 40 hour (AID 1224879). Note: nearly all actives have a fitted effect of over 40% in size. Note: potency is the fitted concentration of half-maximal effect. The method in brief: as §4
The nature of experiment [9]: qHTS RealTime-Glo MT Cell Viability Assay in HEK293 cells - 0 hour (AID 1224880). Note: top concentration of the series differs between compounds; nearly all actives have a fitted effect of over 45% in size. In outline:
as §3

The nature of experiment [10]: A CellTox Green Cytotoxicity Assay to monitor cytotoxicity in HEK293 cells - 32 hour (AID 1224881). Note: nearly all actives have a fitted effect of over 40% in size. The method in brief: as §1
Experiment [11] is described as follows: A CellTox Green Cytotoxicity Assay to monitor cytotoxicity in HepG2 cells - 0 hour (AID 1224882). Note: nearly all actives have a fitted effect of over 35% in size. The method in brief:
as §4

Experiment [12] in a line: A CellTox Green Cytotoxicity Assay to monitor cytotoxicity in HEK293 cells - 8 hour (AID 1224884). Note: nearly all actives have a fitted effect of over 35% in size. In outline:
as §1

Experiment [13] can be described thus: qHTS RealTime-Glo MT Cell Viability Assay in HepG2 cells - 16 hour (AID 1224885). Note: nearly all actives have a fitted effect of over 50% in size. The method in brief:
as §5

Experiment [14] in a line: qHTS RealTime-Glo MT Cell Viability Assay in HEK293 cells - 24 hour (AID 1224886). Note: nearly all actives have a fitted effect of over 50% in size. Note: potency is the fitted concentration of half-maximal effect. The method in brief:
as §2

Experiment [15] in a line: qHTS RealTime-Glo MT Cell Viability Assay in HEK293 cells - 8 hour (AID 1224887). Note: nearly all actives have a fitted effect of over 50% in size. Note: potency is the fitted concentration of half-maximal effect. The method in brief:
as §3

Experiment [16] is described as follows: A CellTox Green Cytotoxicity Assay to monitor cytotoxicity in HEK293 cells - 16 hour (AID 1224888). Note: nearly all actives have a fitted effect of over 35% in size. The method in brief: as §1
Experiment [17] in a line: qHTS RealTime-Glo MT Cell Viability Assay in HepG2 cells - 0 hour (AID 1224889). Note: nearly all actives have a fitted effect of over 50% in size. The method in brief:
as §5

Experiment [18] can be described thus: A CellTox Green Cytotoxicity Assay to monitor cytotoxicity in HepG2 cells - 8 hour (AID 1224890). Note: nearly all actives have a fitted effect of over 45% in size. In outline:
as §4

Experiment [19] can be described thus: A CellTox Green Cytotoxicity Assay to monitor cytotoxicity in HepG2 cells - 24 hour (AID 1224878). Note: nearly all actives have a fitted effect of over 45% in size. In outline:
as §4

Experiment [20] in a line: A CellTox Green Cytotoxicity Assay to monitor cytotoxicity in HepG2 cells - 32 hour (AID 1224883). Note: nearly all actives have a fitted effect of over 50% in size. In outline: as §4
% is set by controls: 0 for no effect and ±100 for the full control effect.

Turning to `c1ccc(CN(Cc2ccccc2)Cc2ccccc2)cc1`, the Potency entry in [1], in experiment [2], in experiment [5], in experiment [6], in experiment [7] and in experiment [9] was “inactive” throughout. Further, the Potency entry in experiment [10], in experiment [11], in experiment [12], in [14], in experiment [15] and in experiment [16] was “inactive” throughout. Besides, the Potency entry in experiment [17] and in experiment [18] was “inactive” in each case. Besides, the compound was classed as inactive in experiment [3] and in [13]. For the same compound, the max response in [4] is 4.19%. In addition, the Potency in experiment [8] is 15.5 µM (active).

`CC1(COc2ccc(CC3SC(=O)NC3=O)cc2)CCCCC1` (stereo not given): the Potency entry in experiment [1], in [2], in [6], in [7], in [19] and in experiment [9] was “inactive” in each case. For the same compound, the Potency entry in [11], in experiment [20], in experiment [12], in [14], in [15] and in [16] was “inactive” in each case. Further, the Potency entry in [17] and in experiment [18] was “inactive” each time. Moreover, the outcome in experiment [3] and in experiment [13] was inactive. Besides, the max response in [4] was 1.6%.

On to `CC(C)(C)c1ccc(CCC=O)cc1`, for which the Potency entry in experiment [1], in [2], in experiment [5], in experiment [6], in experiment [7] and in [9] was “inactive” throughout. In addition, the Potency result in [10], in experiment [11], in experiment [12], in experiment [14], in [15] and in [16] was “inactive” each time. The Potency entry in experiment [17] and in experiment [18] was “inactive” in each case. Besides, the outcome in experiment [3] and in experiment [13] was inactive. Also, the max response in [4] is 3.22%.

Consider `Nc1cccc2c(=O)[nH][nH]c(=O)c12`, for which the Potency entry in experiment [1], in experiment [2], in experiment [5], in [6], in experiment [7] and in experiment [19] was “inactive” in each case. Besides, the Potency entry in experiment [8], in experiment [9], in experiment [10], in experiment [11], in experiment [20] and in experiment [12] was “inactive” each time. In addition, the Potency result in [14], in experiment [15], in experiment [16], in [17] and in experiment [18] was “inactive” each time. Besides, the outcome in [3] and in [13] was inactive.

As for `O=C1c2ccccc2C(=O)C1c1ccc2cc(S(=O)(=O)O)cc(S(=O)(=O)O)c2n1`, the Potency entry in [1], in experiment [2], in [5], in experiment [6], in experiment [7] and in experiment [19] was “inactive” throughout. Also, the Potency result in experiment [8], in [10], in [11], in experiment [20], in experiment [12] and in experiment [14] was “inactive” in each case. The Potency result in [16] and in [18] was “inactive” in each case. The compound was called inactive in experiment [3] and in experiment [13]. Moreover, the max response in [4] was -25.3%.

Regarding `CCCc1nc(C)c2c(=O)[nH]c(-c3cc(S(=O)(=O)N4CCN(CC)CC4)ccc3OCC)nn12`, the Potency result in experiment [1], in experiment [2], in [5], in experiment [6], in experiment [7] and in experiment [19] was “inactive” in each case. The Potency result in [8], in [9], in experiment [10], in experiment [11], in [20] and in experiment [12] was “inactive” each time. Moreover, the Potency entry in experiment [15], in [16] and in experiment [18] was “inactive” throughout. For the same compound, the compound was called inactive in [3] and in [13].

Consider `Cc1ccc(NC=O)c(C)c1`, for which the Potency result in experiment [1], in experiment [2], in experiment [5], in experiment [6], in experiment [7] and in experiment [19] was “inactive” throughout. Moreover, the Potency result in experiment [8], in [9], in experiment [10], in experiment [11], in experiment [12] and in experiment [14] was “inactive” in each case. Further, the Potency entry in experiment [15], in [17] and in experiment [18] was “inactive” each time. The result in experiment [3] and in experiment [13] was inactive. Besides, the max response in [4] is 4.39%.

`CCCCCCCCCCCCN1CCOCC1`: the Potency entry in experiment [1], in experiment [2], in experiment [5], in experiment [6], in [7] and in experiment [19] was “inactive” in each case. Besides, the Potency entry in [8], in experiment [10], in experiment [11], in [20], in [12] and in [14] was “inactive” in each case. Besides, the Potency entry in [15], in experiment [16], in experiment [17] and in experiment [18] was “inactive” each time. The compound was called inactive in experiment [3] and in experiment [13]. The max response in [4] is 4.57%.

As for `C=C[Si]1(C)O[Si](C)(C=C)O[Si](C)(C=C)O[Si](C)(C=C)O1` (stereo not given), the Potency entry in [1], in experiment [2], in experiment [5], in experiment [7], in experiment [9] and in experiment [10] was “inactive” in each case. Further, the Potency entry in [11], in experiment [12], in experiment [14], in experiment [15], in experiment [16] and in experiment [17] was “inactive” throughout. The Potency result in experiment [18] is “inactive”. Moreover, the call in [3] and in experiment [13] was inactive. Further, the max response in experiment [4] was -1.07%.

For the compound `CO[C@@H]1COCC[C@@H]1N[C@@H]1CC[C@@](C(=O)N2CCc3ncc(C(F)(F)F)cc3C2)(C(C)C)C1`, the Potency entry in experiment [1], in experiment [5], in [6], in [7], in [19] and in experiment [8] was “inactive” throughout. For the same compound, the Potency result in experiment [9], in experiment [10], in experiment [11], in [12], in experiment [17] and in experiment [18] was “inactive” each time. The Potency in [2] is 17.3 µM (active); in [4], 17.3 µM (active); in experiment [14], 17.3 µM (active); in experiment [15], 15.4 µM (active). The outcome in [3] and in experiment [13] was inactive.

For `CC(C)(C(=O)O)c1ccc(C(O)CCCN2CCC(C(O)(c3ccccc3)c3ccccc3)CC2)cc1` (stereo not given), the Potency entry in [1], in experiment [2], in experiment [5], in experiment [6], in experiment [7] and in experiment [19] was “inactive” in each case. Also, the Potency result in experiment [8], in [9], in [10], in [11], in [12] and in experiment [14] was “inactive” in each case. The Potency entry in experiment [15], in experiment [17] and in experiment [18] was “inactive” each time. Besides, the call in [3] and in experiment [13] was inactive. Moreover, the max response in experiment [4] is 1.75%.

Regarding `CS(C)=O`, the Potency result in [1], in [2], in experiment [5], in experiment [6], in experiment [7] and in experiment [19] was “inactive” throughout. In addition, the Potency result in experiment [8], in experiment [9], in experiment [10], in [11], in experiment [20] and in [12] was “inactive” each time. For the same compound, the Potency entry in experiment [15], in [16], in [17] and in experiment [18] was “inactive” throughout. Also, the outcome in experiment [3] and in experiment [13] was inactive.

For the compound `O=C(OCCOCCOCCOC(=O)c1ccccc1)c1ccccc1`, the Potency result in experiment [1], in [2], in experiment [5], in experiment [6], in experiment [7] and in [9] was “inactive” in each case. Besides, the Potency result in experiment [10], in [11], in experiment [12], in [14], in [16] and in experiment [17] was “inactive” each time. Also, in [18], the Potency entry is “inactive”. In addition, the compound was classed as inactive in experiment [3] and in experiment [13]. Besides, in experiment [4], the max response is 13.2%.

`CCCCCCOC(=O)c1ccccc1`: the Potency entry in [1], in experiment [2], in experiment [5], in experiment [6], in [7] and in [19] was “inactive” each time. Moreover, the Potency result in [8], in experiment [9], in [10], in experiment [11], in experiment [20] and in [12] was “inactive” throughout. For the same compound, the Potency result in experiment [14], in experiment [15] and in experiment [18] was “inactive” each time. For the same compound, the compound was called inactive in experiment [3] and in experiment [13].
